# Compound activity as filed in PubChem.
# Hits are enriched below; roughly 3.8% of the tested compounds scored in any of these assays.
# Wnt bcat act – Wnt/beta-catenin pathway activation. Wnt/beta-catenin reporter cell assay, activator, plate reader. activation, % at 9.35 µM. actives 1.2% (n = 300,000); in the data active means activation above about 30%, passing the limit was not always enough; inconclusive means no clear call, values can overlap the other calls;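 further: 0% = neutral control wells and 100% = positive control wells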
# HSF1 inh – HSF1 inhibition; activity change, negative = inhibition, % at 7.5 µM (by protocol); NIH3T3-HGL HSE-luciferase, MG132-induced, luminescence 8 h; stronger effect = lower value; actives 0.77% (n = 300,000);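 active means more than half of replicate wells show activity change below -50%, luminescence cut by over half; inconclusive means some wells, but at most half, below -50%; inactive means no replicate well below -50%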;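 further: luciferase reports HSF-1 transcriptional activity via heat shock element; 0% = median of DMSO wells and -100% = zero luminescence signal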
# HSF1 activator – increases HSF-1 driven luciferase reporter signal; actives 1.7% (n = 300,000); NIH3T3-HGL HSF-1 luciferase reporter, MG132, 8 h; 100% = twice DMSO control signal; activation, % at 9 µM;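 active means mean replicate activation of at least 50% with a set share of replicates each reaching 50%; inconclusive means only one of those two conditions met; inactive means mean below 50% and too few replicates reaching it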;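 further: 0% = median of the neutral control wells and 100% = twice that signal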
# MITF TRPM1 HTS – MITF TRPM1 promoter activation in melanoma cells | actives 0.75% (n = 300,000) | activation, % at 12.5 µM | SK-MEL-5 TRPM1-promoter luciferase, 24 h; % of positive control, neutral wells = 0;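 active means mean activation of at least 80% with every replicate also reaching 80%; inconclusive means mean reaches 80% but some replicate falls short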;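 further: 0% = neutral control wells and 100% = parthenolide positive control wells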
# esBAF inh – SWI/SNF esBAF complex inhibition. mouse ES cells, Bmi1-luciferase knock-in reporter, 24 h; 100% = twice the neutral-well signal. reporter increase, % at 12.5 µM. actives 2% (n = 350,000). AID 602393; in the data active means activation above about 40%; inconclusive means no clear call, values can overlap the other calls;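 further: 0% = median of the plate's neutral control wells and 100% = double that signal; a rise in the Bmi1 reporter signal indicates esBAF inhibition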
# Starred values were filed as active, the others as inactive; u = inconclusive; x = not tested or not shown.
SMILES,Wnt bcat act,HSF1 inh,HSF1 activator,MITF TRPM1 HTS,esBAF inh
CCC(C)(C)NC(=O)C(c1cccc(OC)c1OC)N(Cc1ccc(OC)cc1)C(=O)CCC(=O)Nc1cc(C)on1 (stereo not drawn),-1,28,60*,-18,0
c1ccc(-n2nnc3ccccc32)nc1,x,-2,14,76,61*
COc1ccccc1OCC(=O)Nc1sc2c(c1C(N)=O)CCC2,-2,x,x,89*,77*
CCOC(=O)N1CCC2(CC1)C(C#N)=C(N)Oc1n[nH]c(C)c12,1,8,-2,x,0
COc1ccc(OCc2cc(C(=O)N3CCOCC3)no2)c(Cl)c1,34*,21,u,u,37
Nc1ccccc1SCc1ccccc1Cl,4,-4,-6,x,x
Cc1cc(C)n2nc(CC#N)c(C#N)c2n1,0,-5,-3,-8,x
COc1ccc(C(=O)NCc2ccc(-c3nc4ccccc4s3)cc2)cc1OC,7,6,30,73,47*
O=C(O)c1cccc(N/N=C/c2cc(Br)cc(Br)c2O)c1,x,-3,4,21,77*
CO[C@@H]1CN(C)C(=O)c2cc(NS(=O)(=O)c3ccc(Cl)cc3)ccc2OC[C@@H](C)N(C)C[C@@H]1C,x,x,x,x,2
CCOC(=O)c1nnn(CC(=O)N2N=C(c3ccc(Cl)cc3)CC2c2ccc(OC)cc2)c1C(=O)OCC (stereo not drawn),-2,-5,-3,3,-6
COCCN1CCN(C(=O)c2cc(COc3ccc(Cl)cc3OC)on2)CC1,36*,16,u,79,u
CCCc1cc(=O)oc2cc(C)c(CN3CCCC3)c(O)c12,x,37,63*,x,9
O=C(Nc1ccc2c(c1)OCCO2)C1C(c2ccccc2)=Nc2ccccc2N1C(=O)c1cccnc1 (stereo not drawn),50*,x,x,x,x
CCOC(=O)c1c(C)n(-c2ccccc2)c2ccc(O)cc12,-3,-4,-6,-11,8
Cn1ccsc1=NC(=O)c1ccc(=O)[nH]c1,0,-5,-4,-6,-6
Cc1cccc(C(=O)Nc2sc(C)c(-c3ccccc3)c2C#N)c1,x,6,22,64,49*
COc1cccc2sc(N3CCN(C(=O)c4cccs4)CC3)nc12,1,0,-3,-2,x
COc1cccc(NC(=O)CSc2nnc3ccc(-c4ccncc4)nn23)c1,-6,16,58*,2,5
Cc1cccc(/C=C/C(=O)c2ccc(NC3=NCCCS3)cc2)c1,u,44,74*,-1,x
CCC(=O)N[C@@H]1CC[C@H](CCn2cc(-c3cccc(OC)c3)nn2)O[C@@H]1CO,x,x,x,x,0
CCOc1ccc(-c2cnc(NCc3cccc4ccccc34)n2CCOC)cc1,-1,-83*,-88,x,1
Cc1ccc2nc(/C(C#N)=C\c3ccc(N4CCOCC4)o3)[nH]c2c1,x,13,21,74,x
COc1ccccc1CNC(=O)C[C@H]1C[C@@H]2c3cc(NC(=O)CN(C)C)ccc3O[C@@H]2[C@H](CO)O1,x,x,x,x,8
CN1CCCN(C(=O)c2ccc(Br)s2)CC1,0,-6,-8,4,0
SMILES,Wnt bcat act,HSF1 inh,HSF1 activator,MITF TRPM1 HTS,esBAF inh
C[C@@H]1CCCCO[C@@H](CN(C)C(=O)Nc2ccc(C(F)(F)F)cc2)[C@@H](C)CN([C@H](C)CO)C(=O)c2cc(NC(=O)Nc3ccc(C(F)(F)F)cc3)ccc2O1,x,x,x,x,-10
O=C1OC(c2ccccc2)=C/C1=C/N1CCCCC1,2,x,x,105*,84*
CC(=O)c1ccc2noc(-c3ccc(C)cc3)c2c1,0,29,30,11,x
O=C(Nc1nnc(-c2ccc3c(c2)OCCO3)o1)C1CCCCC1,33*,10,2,58,x
Cc1noc(C)c1NC(=O)N(C)C[C@H]1Oc2c(NC(=O)Nc3ccccc3)cccc2C(=O)N([C@@H](C)CO)C[C@H]1C,x,x,x,x,7
CC(=O)NC(CC(=O)NNC(=O)COc1c(C)cccc1C)c1ccccc1 (stereo not drawn),62*,x,x,-4,x
O=C(C1CC1)N1CC[C@@H]2[C@H]1c1cc(Br)ccc1N[C@@H]2CO,x,x,x,x,47*
O=C(c1ccc(Cl)cc1)c1coc2ccc(O)cc12,x,-44,-45,87*,9
Cc1nn(C)cc1NC(=O)C[C@H]1CC[C@H]2[C@H](COc3ccc(NC(=O)Nc4cccc(Cl)c4)cc3C(=O)N2C)O1,x,x,x,x,1
CCOCC(=O)Nc1cc(C(=O)Nc2ccccc2)ccc1Cl,11,8,29,27,51*
Cc1cccc2sc(N(CCN(C)C)C(=O)/C=C/c3cccs3)nc12,3,29,78*,16,x
N/C(=N\OC(=O)COc1ccc(Cl)cc1)c1cccnc1,5,19,31,1,x
C[C@@H]1CCCCO[C@H](CN(C)C(=O)c2ccccc2)[C@@H](C)CN([C@@H](C)CO)C(=O)c2cc(NC(=O)Nc3ccccc3)ccc2O1,x,x,x,x,-10
Cc1cc(NC(=O)c2ccccc2)sc1C,54*,31,60*,28,10
CCCN1CCN(CCCNC(=O)c2ccc3nc(N4CCC(C)CC4)sc3c2)CC1,12,u,-53,x,55*
O=C(N[C@H]1C=C[C@H](CC(=O)N2CCCCC2)O[C@H]1CO)c1cccc(F)c1,x,x,x,x,-8
O=C(O)C1CCCCC1C(=O)Nc1cccc(C(=O)N2CCCCC2)c1 (stereo not drawn),1,-56*,-65,2,-7
O=C([C@@H]1[C@@H](CO)[C@@H]2Cn3c(ccc(-c4ccccc4)c3=O)[C@@H]2N1Cc1cocn1)N1CCCCC1,x,x,x,x,-3
Fc1ccccc1C1CC(c2ccco2)=Nc2ccccc2S1 (stereo not drawn),35*,-27,-29,-8,11
COc1cc(/C=N/NC(=O)c2cccnc2)ccc1OC(=O)c1cc(OC)c(OC)c(OC)c1,2,8,16,7,5
CO[C@@H]1CN(C)C(=O)c2cc(NC(=O)c3nc4ccccc4s3)ccc2OC[C@@H](C)N(Cc2cccnc2)C[C@H]1C,x,x,x,x,51*
Fc1cccc(/C=N/Nc2ccccn2)c1,16,24,37,97*,x
C[C@@H]1CN([C@H](C)CO)C(=O)Cc2cc(NS(=O)(=O)c3cccs3)ccc2O[C@H]1CN(C)S(=O)(=O)c1ccc(F)cc1,x,x,x,x,1
CCCN1C[C@@H](C)[C@H](OC)CN(C)C(=O)c2ccc(NC(=O)c3cccc(F)c3)cc2OC[C@@H]1C,x,x,x,x,1
Cc1noc(C)c1C(=O)N(C)C[C@H]1OCc2ccccc2-c2c(n(C)c3ccccc23)C(=O)N([C@H](C)CO)C[C@H]1C,x,x,x,x,-16
COCC#Cc1ccc2c(c1)O[C@@H](CN(C)C(=O)CN(C)C)[C@H](C)CN([C@H](C)CO)S2(=O)=O,x,x,x,x,4
